Laboratory results from PubChem BioAssay (EPA / NIEHS).
“And” between values parts separate entries of the source, which are not always exact repeats. Equal values may be shown once. The source holds several records for some structures; these can differ, active in one and inactive in another. The source made the active and inactive calls. The calls were made as follows: active = hit-call score of the fitted dose curve at least 0.9, where 1 is the maximum; inactive = score below 0.9.

Assays:
[1] = read-out: Plasminogen activator inhibitor-1 (PAI1), SERPINE1 (gene 5054); test: BSK_MyoF_PAI1: BioMAP Diversity Plus: MyoF Assay for Plasminogen activator inhibitor-1 (PAI1) Biomarker Activity (AID 2284256); conditions: primary human lung fibroblasts
In short: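 Activity reflects increased PAI-1, determined by ELISA and compared with DMSO, in human lung fibroblasts treated for 24 h.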

[2] = read-out: Interleukin-8 (IL8), CXCL8 (gene 3576); test: BSK_MyoF_IL8: BioMAP Diversity Plus: MyoF Assay for Interleukin-8 (IL8) Biomarker Activity (AID 2284261); conditions: primary human lung fibroblasts
In short: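 In this multiplexed primary-cell system, fibroblasts from human lung are treated with chemicals, and IL-8 is detected by ELISA at 24 h, with DMSO serving as the negative reference.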

Decorin, DCN (gene 1634) = test: BSK_MyoF_Decorin: BioMAP Diversity Plus: MyoF Assay for Decorin Biomarker Activity (AID 2284265); conditions: primary human lung fibroblasts
In short: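 Lung fibroblast cultures, 24 h chemical exposure. Decorin by ELISA, positive fitting direction, DMSO baseline.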

[3] = BSK_MyoF_SRB: Viability Assessment in the BioMAP Diversity Plus: MyoF Assay (AID 2284267); conditions: primary human lung fibroblasts;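 also: total protein by SRB absorbance in parallel cultures as cytotoxicity measure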
In short: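 Lung fibroblast cultures, 24 h post-dose; fix 10% TCA, stain 0.1% SRB, read 560 nm. Signal = total protein as cytotoxicity measure; fitted relative to DMSO negative control.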

[4] = read-out: Matrix Metallopeptidase 1 (MMP1), MMP1 (gene 4312); test: BSK_MyoF_MMP1: BioMAP Diversity Plus: MyoF Assay for Matrix Metallopeptidase 1 (MMP1) Biomarker Activity (AID 2284268); conditions: primary human lung fibroblasts
In short: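 MMP1 measured by ELISA 24 h after dosing primary human lung fibroblasts; cytotoxicity checked in parallel cultures by sulforhodamine B total-protein staining read at 560 nm.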

[5] = read-out: TIMP metallopeptidase inhibitor 1 (TIMP1), TIMP1 (gene 7076); test: BSK_MyoF_TIMP1: BioMAP Diversity Plus: MyoF Assay for TIMP metallopeptidase inhibitor 1 (TIMP1) Biomarker Activity (AID 2284269); conditions: primary human lung fibroblasts
In short: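 TIMP-1 levels were determined by ELISA in human lung fibroblasts treated for 24 h. DMSO served as negative control and baseline for upward curve fitting.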

[6] = read-out: Plasminogen activator inhibitor-1 (PAI1), SERPINE1 (gene 5054); test: BSK_KF3CT_PAI1: BioMAP Diversity Plus: KF3CT Assay for Plasminogen activator inhibitor-1 (PAI1) Biomarker Activity (AID 2284252); conditions: primary human keratinocytes with fibroblasts
In short: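 Keratinocyte + dermal fibroblast co-culture (human primary); 24 h post-dose; PAI-1 by ELISA; gain-of-signal fit vs DMSO control.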

[7] = read-out: Interleukin-8 (IL8), CXCL8 (gene 3576); test: BSK_KF3CT_IL8: BioMAP Diversity Plus: KF3CT Assay for Interleukin-8 (IL8) Biomarker Activity (AID 2284254); conditions: primary human keratinocytes with fibroblasts
In short: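 ELISA detection of IL-8 from a human skin co-culture, keratinocytes with foreskin fibroblasts, at 24 h following chemical exposure, with gain of signal scored against DMSO controls.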

[8] = read-out: Monocyte Chemoattractant Protein-1 (MCP1), CCL2 (gene 6347); test: BSK_IMphg_MCP1: BioMAP Diversity Plus: IMphg Assay for Monocyte Chemoattractant Protein-1 (MCP1) Biomarker Activity (AID 2284253); conditions: primary human endothelial cells with macrophages
In short: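 ELISA readout of MCP-1 at 24 hours in IMphg co-cultures of venular endothelial cells and macrophages, normalised to DMSO; parallel cultures stained with sulforhodamine B for overt cytotoxicity.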

[9] = read-out: Macrophage Inflammatory Protein-1 Alpha (MIP1a), CCL3 (gene 6348); test: BSK_IMphg_MIP1a: BioMAP Diversity Plus: IMphg Assay for Macrophage Inflammatory Protein-1 Alpha (MIP1a) Biomarker Activity (AID 2284255); conditions: primary human endothelial cells with macrophages
In short: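 MIP-1a protein levels were quantified by ELISA after 24 h treatment of human endothelial cell–macrophage co-cultures, compared with DMSO. Parallel cultures were fixed with TCA and stained with 0.1% SRB to gauge overt cytotoxicity.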

CD69, CD69 (gene 969) = test: BSK_IMphg_CD69: BioMAP Diversity Plus: IMphg Assay for CD69 Biomarker Activity (AID 2284257); conditions: primary human endothelial cells with macrophages
In short: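 Readout is ELISA for CD69 in primary human venular endothelial cell/macrophage co-culture, taken at 24 h post-dosing. SRB staining of parallel cultures gauged overt cytotoxicity; signal increase versus DMSO defined activity.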

[10] = read-out: Eotaxin 3, CCL26 (gene 10344); test: BSK_BF4T_Eotaxin3: BioMAP Diversity Plus: BF4T Assay for Eotaxin 3 Biomarker Activity (AID 2284258); conditions: primary human bronchial epithelial cells with fibroblasts
In short: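 ELISA measurement of Eotaxin-3 after 24 h chemical exposure in a bronchial epithelial/dermal fibroblast co-culture, with DMSO as baseline. Parallel SRB staining (0.1% SRB after 10% TCA fixation, 560 nm) flagged overt cytotoxicity.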

[11] = read-out: Monocyte Chemoattractant Protein-1 (MCP1), CCL2 (gene 6347); test: BSK_BF4T_MCP1: BioMAP Diversity Plus: BF4T Assay for Monocyte Chemoattractant Protein-1 (MCP1) Biomarker Activity (AID 2284259); conditions: primary human bronchial epithelial cells with fibroblasts
In short: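 MCP-1 ELISA readout taken 24 h after dosing in the BF4T system (bronchial epithelial cells plus dermal fibroblasts). Parallel SRB total-protein staining flagged cytotoxicity; DMSO served as baseline, positive fitting direction.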

[12] = read-out: Intercellular Adhesion Molecule 1 (ICAM1), ICAM1 (gene 3383); test: BSK_BF4T_ICAM1: BioMAP Diversity Plus: BF4T Assay for Intercellular Adhesion Molecule 1 (ICAM1) Biomarker Activity (AID 2284260); conditions: primary human bronchial epithelial cells with fibroblasts
In short: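 ICAM-1 levels measured by ELISA after 24 h chemical treatment of bronchial epithelial cell/dermal fibroblast co-cultures, read against DMSO baseline. Overt cytotoxicity checked in parallel cultures by sulforhodamine B staining.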

CD90, THY1 (gene 7070) = test: BSK_BF4T_CD90: BioMAP Diversity Plus: BF4T Assay for CD90 Biomarker Activity (AID 2284262); conditions: primary human bronchial epithelial cells with fibroblasts
In short: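 CD90 levels by ELISA after 24 h treatment of human bronchial epithelial cell/dermal fibroblast cultures, analysed versus DMSO. Overt cytotoxicity checked in parallel cultures by sulforhodamine B staining.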

[13] = read-out: Interleukin-8 (IL8), CXCL8 (gene 3576); test: BSK_BF4T_IL8: BioMAP Diversity Plus: BF4T Assay for Interleukin-8 (IL8) Biomarker Activity (AID 2284263); conditions: primary human bronchial epithelial cells with fibroblasts
In short: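 Human bronchial epithelial cells with dermal fibroblasts co-culture; IL-8 measured by ELISA 24 hours after dosing, fitted vs DMSO. Cytotoxicity tracked in parallel cultures by SRB total-protein staining.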

[14] = read-out: Interleukin-1 alpha (IL1a), IL1A (gene 3552); test: BSK_BF4T_IL1a: BioMAP Diversity Plus: BF4T Assay for Interleukin-1 alpha (IL1a) Biomarker Activity (AID 2284264); conditions: primary human bronchial epithelial cells with fibroblasts
In short: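 ELISA read-out of IL-1α from bronchial epithelial cell/dermal fibroblast co-cultures 24 h after compound addition. Increases scored against DMSO negative control. Cytotoxicity monitored by sulforhodamine B staining of parallel cultures.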

KRT18 (gene 3875) = test: BSK_BF4T_Keratin818: BioMAP Diversity Plus: BF4T Assay for Keratin 818 Biomarker Activity (AID 2284266); conditions: primary human bronchial epithelial cells with fibroblasts
In short: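 Keratin 8/18 levels quantified by ELISA after 24 h chemical treatment of bronchial epithelial cell/dermal fibroblast co-cultures, fitted in positive direction relative to DMSO. Parallel SRB staining tracks overt cytotoxicity.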

[15] = read-out: Matrix Metallopeptidase 1 (MMP1), MMP1 (gene 4312); test: BSK_BF4T_MMP1: BioMAP Diversity Plus: BF4T Assay for Matrix Metallopeptidase 1 (MMP1) Biomarker Activity (AID 2284270); conditions: primary human bronchial epithelial cells with fibroblasts
In short: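 MMP-1 quantified by ELISA in primary human bronchial epithelial/dermal fibroblast co-cultures, 24 hours post-dosing, with DMSO as baseline; parallel sulforhodamine B staining (560 nm) tracks overt cytotoxicity.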

[16] = read-out: Matrix Metallopeptidase 3 (MMP3), MMP3 (gene 4314); test: BSK_BF4T_MMP3: BioMAP Diversity Plus: BF4T Assay for Matrix Metallopeptidase 3 (MMP3) Biomarker Activity (AID 2284271); conditions: primary human bronchial epithelial cells with fibroblasts
In short: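 MMP-3 level read by ELISA after 24 h chemical exposure of bronchial epithelial cell/dermal fibroblast co-cultures, fitted upward relative to DMSO. Parallel cultures stained with 0.1% SRB after TCA fixation gauge overt cytotoxicity.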

Measured: AC50

CCOC(=O)/C=C(C)/C=C/C[C@@H](C)CCCC(C)C
inactive: [2]
active: [1] 32.3 µM | Decorin, DCN (gene 1634) 20 µM | [3] 30.1 µM | [4] 20 µM | [5] 29.8 µM

ClC1=C(Cl)[C@]2(Cl)[C@H]3[C@H]([C@H]4C=C[C@H]3C4)[C@@]1(Cl)C2(Cl)Cl
active: [2] 2.92 µM | [4] 20 µM
inactive: [1] | Decorin, DCN (gene 1634) | [3] | [5]

CCOP(=S)(OCC)Oc1ccc(S(C)=O)cc1 (stereo not drawn)
inactive: [1] | [2] | Decorin, DCN (gene 1634) | [3] | [4] | [5]

OCc1ccco1
inactive: [1] | [2] | Decorin, DCN (gene 1634) | [3] | [4] | [5]

CC(=O)OC(c1ccccc1)C(Cl)(Cl)Cl (stereo not drawn)
inactive: [6] | [7]

COP(=S)(OC)Oc1cc(Cl)c(Cl)cc1Cl
inactive: [1] | Decorin, DCN (gene 1634) | [3] | [5]
active: [2] 4.59 µM | [4] 20 µM

O=C(O)C(F)(F)C(F)(F)C(F)(F)C(F)(F)C(F)(F)C(F)(F)C(F)(F)C(F)(F)C(F)(F)C(F)(F)F
inactive: [8] | [9] | CD69, CD69 (gene 969) | CD90, THY1 (gene 7070) | [4]
active: [6] 2.66 µM and 4.56 µM | [7] 3.33 µM and 5.2 µM | [1] 5.52 µM and 6.52 µM | [10] 3.14 µM and 3.33 µM | [11] 5.55 µM and 5.18 µM | [12] 5.15 µM and 4.51 µM | [2] 6.34 µM and 6.43 µM | CD90, THY1 (gene 7070) 4.83 µM | [13] 5.82 µM and 5.74 µM | [14] 5.56 µM and 6.17 µM | Decorin, DCN (gene 1634) 5.02 µM and 5.16 µM | KRT18 (gene 3875) 5.05 µM and 5.17 µM | [3] 5.01 µM and 5.05 µM | [5] 4.33 µM and 5.2 µM | [15] 5.11 µM and 5.66 µM | [16] 5.26 µM and 3.33 µM

NC(=S)Nc1ccccc1
inactive: [1] | [2] | Decorin, DCN (gene 1634) | [3] | [4] | [5]

O=C(OC1CCCCC1)c1ccccc1C(=O)OC1CCCCC1
active: [1] 20.9 µM | [2] 5.72 µM | [3] 13.3 µM | [4] 5.69 µM | [5] 25.7 µM
inactive: Decorin, DCN (gene 1634)

CC(=O)C(Cl)C(=O)N(C)C (stereo not drawn)
inactive: [1] | [2] | Decorin, DCN (gene 1634) | [3] | [4] | [5]

C(=NC1CCCCC1)=NC1CCCCC1
active: [1] 7.53 µM | [2] 33.1 µM | [3] 7.2 µM | [4] 4.75 µM | [5] 6.97 µM
inactive: Decorin, DCN (gene 1634)

CC1(C)Cc2cccc(O)c2O1
inactive: [1] | [2] | Decorin, DCN (gene 1634) | [3] | [4] | [5]

Nc1ccc(-c2ccc(N)c(Cl)c2)cc1Cl
active: [2] 2.04 µM | [3] 24.9 µM | [4] 7.38 µM
inactive: [1] | Decorin, DCN (gene 1634) | [5]

Oc1c(I)cc(I)cc1I
active: [2] 3.55 µM | [3] 18.2 µM | [4] 5.11 µM
inactive: [1] | Decorin, DCN (gene 1634) | [5]

CCCCC(CC)CO[N+](=O)[O-] (stereo not drawn)
active: [4] 31.6 µM
inactive: [1] | [2] | Decorin, DCN (gene 1634) | [3] | [5]

COP(=S)(OC)Oc1ccc(S(=O)(=O)N(C)C)cc1
inactive: [1] | [2] | Decorin, DCN (gene 1634) | [3] | [4] | [5]

O=C(O)C(F)(F)C(F)(F)C(F)(F)C(F)(F)C(F)(F)C(F)(F)F
inactive: [6] | [8] | [7] | [9] | [1] | CD69, CD69 (gene 969) | [10] | [11] | [12] | [2] | CD90, THY1 (gene 7070) | [13] | [14] | Decorin, DCN (gene 1634) | KRT18 (gene 3875) | [3] | [4] | [5] | [15] | [16]

Oc1ccc(-c2ccccc2)cc1
inactive: [1] | [2] | Decorin, DCN (gene 1634) | [3] | [4] | [5]
